What all share (test): NCI-60 one-dose screen, 48 h (100 = growth as untreated, 0 = no growth, -100 = all killed)
What all share (settings): 10 µM

Test [1] has as its system UO-31 renal.
For test [2], the system named is TK-10 renal.
For test [3], the system named is ACHN renal.
In test [4] the test system is CAKI-1 renal.
The subject of test [5] is A498 renal.
Test [6] deals with CCRF-CEM leukemia.
The test system of test [7] is MOLT-4 leukemia.
Test [8] deals with SR leukemia.
Test [9] relates to SN12C renal.

About 83,000 compounds went through this panel and 20% of them were active in at least one assay; those are over-represented in the sample as a whole.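 Negative percent growth values reflect cell death: -40 means 40% of the cells present at the start died, and -100 means all died.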 Values without a mark were called inactive. Calls of active or inactive are those of the source. Rule for the calls: active = growth percent below 10; inactive = the rest.

On to `Cc1c(Cl)cccc1NC(=O)c1sc2nc3c(cc2c1N)C(=O)CCC3`, for which the growth in [1] is 33.3%; in test [2] it was 74.3%; in test [3], 39.4%; in [4], 23.9%; in [5], -19% (active); in test [6] it was 7.08% (active). Also, the growth is 6.7% (active) in test [7] and 2.96% (active) in test [8].

For `COc1ccc(-c2nc(-c3nc4ccc(OC)cc4[nH]3)cc3c2[nH]c2ccccc23)cc1`, the growth was 20.7% in test [9]; 8.19% (active) in test [1]; 31.9% in [3]; 0.0135% (active) in test [4]; 46.3% in test [5]; 11% in [6]. The results for the growth in test [7] and in [8] were 47.3% and 33.6%, respectively.

As to `COc1cc(-c2cc(-c3cc4c([nH]c5ccccc54)c(-c4cc(OC)c(OC)c(OC)c4)n3)cc(-c3ccccc3)n2)cc(OC)c1OC`, the growth was 54.6% in [9]; 36.9% in test [1]; 62.8% in [3]; 32.9% in test [4]; 54.5% in [5]; 37.9% in test [6]. The growth was 18.5% in test [7] and 16.7% in test [8].

For the compound `CN(C)N=Nc1nn(C(=O)Nc2ccc(Cc3ccccc3)cc2)c2ccccc12`, the growth was 41.9% in test [1]; 34.3% in test [3]; 15.5% in [4]; 82.4% in test [5]; 64.1% in test [7]; 59.8% in [8].

In the case of `Nc1ccc2c(c1)C1(CCC2)NC(=O)NC1=O` (stereo not given), the growth in test [1] is 93.3%; in [2] it was 109%; in [3] it was 101%; in [4], 95.7%; in test [5] it was 101%; in [6] it was 96.9%. The growth in test [7] is 98.8%; in test [8], 89.7%.

Regarding `CSc1nc(=O)n(Cc2ccc(Cl)cc2)c(=O)[nH]1`, the growth is 107% in [9]; 112% in test [1]; 103% in test [3]; 112% in test [4]; 103% in [5]; 100% in [6]. Moreover, the growth in test [7] was 105%; in [8], 95.5%.

Turning to `CC/C(=C(/c1ccc(OCCN(C)C)cc1)c1ccc(OC(=O)CCCCC(=O)c2c(C)[nH]c(/C=C3\N=C(c4ccc[nH]4)C=C3OC)c2C)cc1)c1ccccc1`, the growth is 62.3% in test [9]; 45.4% in test [1]; 103% in [2]; 47.6% in [4]; 75.7% in [5]; 26.7% in test [7]. The growth in test [8] is 45.3%.

Regarding `COc1cc(-c2cc(/C=C/C(=O)c3ccc(F)c(F)c3)[nH]n2)cc(OC)c1OC`, the growth was 39.2% in test [9]; 61.2% in [1]; 36.8% in [3]; 6.42% (active) in test [4]; 60.9% in test [5]; 33.3% in test [6]. In addition, the figures for the growth in test [7] and in test [8] were 41% and 44.3%, respectively.

Regarding `O=C(Nc1cccc(-n2cc(-c3ccncc3)c(-c3cc(O)cc(Cl)c3)n2)c1)c1ccc(N2CCOCC2)c(C(F)(F)F)c1`, the growth in test [1] was 3.98% (active); in test [2], 70.3%; in test [3] it was 20.7%; in test [4], 14.8%; in [5], 72.7%; in [6], 13.1%. Moreover, the results for the growth in [7] and in test [8] were -29.7% (active) and -12.4% (active), respectively.

As to `O=C1Nc2ccc(Cl)cc2/C1=C\c1c(-c2ccc(Cl)cc2)nc2sc(C3CC3)nn12`, the growth in [9] is 75.7%; in test [1], 63.7%; in test [2], 52.9%; in test [4] it was 45.7%; in test [5], 14.9%; in test [6] it was 93.6%. Besides, in test [8], the growth is 44.2%.

Take `COc1ccc(Cn2c(C(N)=O)cc3c2-c2nc(N)ncc2CCC3)cc1`: the growth was 82.6% in [1]; 108% in [2]; 97.1% in [3]; 105% in [4]; 76.2% in [5]; 95.8% in test [6]. For the same compound, the growth in test [7] and in [8] was 108% in each case.

As for `CC(=O)c1nc2ccccc2n1CCN1CCN(C)CC1`, the growth in [9] was 46.7%; in test [1], 53.1%; in test [3] it was 78%; in test [4] it was 94.1%; in test [5] it was 36.6%; in test [6], 3.66% (active). In addition, the results for the growth in test [7] and in test [8] were 49.9% and 6.52% (active), respectively.

Take `Cc1ccc(-c2n[nH]c(=O)c3noc(-c4ccc(C)cc4)c23)cc1`: the growth in [9] is 47%; in [1], 20.3%; in [3] it was 33.9%; in test [4], 16.9%; in [5], 13.8%; in test [6], 17.5%. In addition, the growth in [7] is 44.2%; in test [8], 10.2%.

On to `CC1(C)Cc2c(sc3ncn4nc(-c5ccc(O)cc5)nc4c23)CO1`, for which the growth in test [1] was 44.3%; in test [2] it was 56.4%; in [3] it was 67.6%; in test [4] it was 76.7%; in test [5], -9.39% (active); in [6], 70.5%. In addition, the growth in test [7] is 69.4%; in [8], 22.8%.

On to `CC(=O)c1nc2ccccc2n1CCNC(N)=O`, for which the growth is 89.6% in [9]; 78.8% in test [1]; 91.3% in test [3]; 105% in test [4]; 78.8% in test [5]; 68.3% in test [6]. Further, the results for the growth in test [7] and in [8] were 77.2% and 43.5%, respectively.

In the case of `COc1cc(C(=O)/C=C/c2cc(-c3cc(OC)c(OC)c(OC)c3)n[nH]2)cc(OC)c1OC`, the growth is 2.09% (active) in test [9]; -77.2% (active) in test [1]; -25.8% (active) in test [3]; 8.9% (active) in [4]; 29.2% in [5]; -23.8% (active) in test [6]. The growth in [7] was 7.64% (active); in [8] it was -7.98% (active).

As for `C/C(N)=C(\C#N)C(=O)c1ccccc1`, the growth was 86.4% in [1]; 106% in test [2]; 105% in [3]; 107% in test [4]; 91.5% in [5]; 102% in test [6]. The growth in test [7] was 110%; in test [8], 112%.

For the compound `FC(F)(F)c1ccc(-c2cnc(Cl)nc2N2CCC3(CC2)OCCO3)cc1`, the growth in test [1] was 69.5%; in test [2], 89.8%; in test [3], 92.6%; in [4], 86.5%; in test [5], 75.8%; in test [6], 91.1%. For the same compound, the growth is 74% in test [7] and 81.5% in [8].

In the case of `COc1cc(-c2cc(/C=C/C(=O)c3ccc4c(c3)OCO4)[nH]n2)cc(OC)c1OC`, the growth in test [9] was 63.9%; in test [1], 38.7%; in test [3], 84.6%; in test [4], 59.7%; in [5], 73.7%; in test [6], 0.141% (active). In addition, the growth in test [7] was 52.7%.

Consider `COc1ccc(OC)c(NC(=O)c2sc3nc4c(cc3c2N)C(=O)CCC4)c1`, for which the growth in test [1] is 84.7%; in test [2], 98%; in [3] it was 106%; in test [4] it was 86.3%; in [5] it was 3.5% (active); in [6] it was 84.4%. Further, the growth in test [8] is 73.7%.

As to `O=S(=O)(Nc1ccccn1)c1ccc(N=Nc2ccc(O)c3ncccc23)cc1`, the growth was -24.1% (active) in test [1]; -1.22% (active) in test [2]; -1.83% (active) in test [3]; -4.15% (active) in [4]; -11.5% (active) in test [5]; 7.55% (active) in test [6]. The growth in test [7] is 4.77% (active); in test [8] it was 0.457% (active).

Regarding `N=C(N)c1ccc(-c2ccc(-c3ccco3)o2)cc1`, the growth was 55% in test [1]; 109% in test [2]; 79.4% in test [3]; 54.5% in test [4]; 33.3% in test [5]; 60.7% in [6]. The growth in [7] was 31.3%; in test [8] it was -17.8% (active).

With `O=C1NC(=O)c2ncccc21`, the growth was 105% in test [9]; 104% in test [1]; 110% in test [3]; 96.4% in [4]; 110% in test [5]; 99.1% in test [6]. Moreover, the growth in test [8] is 111%.

`COc1cc(-c2cc(/C=C/C(=O)c3ccc(Cl)c(Cl)c3)[nH]n2)cc(OC)c1OC`: the growth in test [9] is 64.3%; in test [1] it was 54.1%; in test [3] it was 81.5%; in [4], 82.9%; in [5] it was 70.6%; in test [8], -6.68% (active).

With `c1ccc(CP(Cc2ccccc2)c2ccccc2)cc1`, the growth was 73.8% in test [1]; 98.6% in test [2]; 102% in test [3]; 92.3% in test [4]; 103% in test [5]; 89.5% in test [6]. Besides, the results for the growth in test [7] and in test [8] were 92.5% and 82.3%, respectively.

Consider `Cc1cc(Cc2cc(C)c(O)c(C)c2)cc(C)c1O`, for which the growth in test [1] is 61.2%; in [2], 77.5%; in test [3], 72.1%; in test [4], 42.8%; in test [5], 97.5%; in test [7] it was 22.8%. Also, the growth in test [8] is 25.1%.

Regarding `CC(=O)N1C/C(=C/c2ccc(Cl)cc2)C(=O)/C(=C/c2ccc(Cl)cc2)C1`, the growth in [1] was -88.8% (active); in test [2], -15.7% (active); in test [3], -46.1% (active); in [4], -15% (active); in [5], -5.57% (active); in test [6], -13.3% (active). Moreover, the growth in test [7] was 0.236% (active); in [8], -15.1% (active).

Regarding `C=C1c2c(C)nn(-c3ccc(OC)cc3)c2N(C)C23C[C@@H]1C1(C)c4c(C)nn(-c5ccc(OC)cc5)c4N(C)C(C)(C[C@H]12)C3` (stereo not given in full), the growth is 23.8% in test [9]; 16.2% in [1]; 33.8% in test [3]; 2.18% (active) in test [4]; 40.2% in test [5]; 14.9% in test [7]. Besides, the growth in test [8] is 3.27% (active).

For `COc1ccc(C(=O)/C=C/c2cc(-c3cc(OC)c(OC)c(OC)c3)n[nH]2)cc1`, the growth in [9] is 25.1%; in test [1], 5.28% (active); in test [3], 58.6%; in test [4], 4.76% (active); in test [5] it was 62.2%; in test [6] it was -35.9% (active). The growth was 3.23% (active) in [7] and -39.7% (active) in test [8].

As for `COc1ccc(-c2cc(/C=C3\C(=O)Nc4ccc(Cl)cc43)[nH]n2)cc1OC`, the growth in [1] was 71.1%; in [2], 90%; in test [3], 79.4%; in test [4] it was 81.3%; in test [5] it was 76%; in [6], 72.2%. Besides, the growth in test [7] was 57.5%; in test [8], 55.2%.

Consider `O=c1[nH]c(-c2ccc(Cl)cc2)nc2sc3c(c12)CCCC3`, for which the growth in test [9] was 52.5%; in test [1], 78.8%; in test [3], 53.3%; in test [4], 13.4%; in [5], 86.6%; in test [6], 12.3%. For the same compound, the results for the growth in test [7] and in test [8] were 49.4% and 0.705% (active), respectively.

As to `N=C(N)c1ccc(-c2ccc(-c3cccs3)s2)cc1`, the growth in test [9] was 85.9%; in test [1] it was 17.1%; in test [2], 67.8%; in [4], 85.2%; in test [5] it was -25.9% (active); in [7], -48.6% (active). The growth in test [8] is -35.6% (active).

Consider `COc1cc2cc3c(nc2cc1OC)CCN3Cc1ccc(NC(=O)Nc2cc(C(F)(F)F)cc(C(F)(F)F)c2)cc1`, for which the growth in test [1] is 57.7%; in test [2] it was 85.6%; in test [3] it was 69.6%; in test [4], 69.4%; in test [5] it was 58.4%; in [6], 51.7%. Moreover, the results for the growth in test [7] and in test [8] were 36.9% and 55.2%, respectively.

In the case of `NC(=O)CC1(c2ccccc2)CCCCC1`, the growth in test [1] is 93.1%; in [2], 109%; in test [3] it was 104%; in test [4], 96.8%; in [5], 102%; in test [6], 98.9%. The growth is 94.2% in test [7] and 90.9% in test [8].

The record behind these values is PubChem BioAssay (NCI).
